Screening results deposited in PubChem by National Center for Advancing Translational Sciences (NCATS).
IkB sig inh: inhibitors of IkB signaling in ABC-DLBCL cells | ABC-DLBCL IkBa-CBG/CBR dual luciferase ratio, 4 h; response scale: scaled: untreated 0%, proteasome inhibitor 100% | Potency, µM (doses to about 57.1 µM), for the others: at the top dose IkBa stabilization activation | 110,000 tested, 0.04% active | AID 445; active = well fitted curve in the direction sought with a large enough effect in the signal ratio, not every such curve was filed as active; inconclusive = small, poorly fitted or top-dose-only effect, or a change in a side signal; the % refers to the signal ratio;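 also: the direction sought is a rising ratio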
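Curves were fitted separately to fusion (green), unfused (red) and ratio luminescence, then classed by r2, magnitude and activity. Cells: OCI-Ly3, 4 h compound plus doxycycline at 37C; 10 uM MG-132 defined full response.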
CRE Fsk mod: CRE-bla signaling modulation under forskolin stimulation; Potency, µM (doses to about 38.2 µM), inactives show at the highest dose activity change, negative = inhibition, most hits filed as activators; 71,000 tested, 2.5% active; CHO CRE-bla reporter (cAMP response element driving beta-lactamase), forskolin EC10, beta-lactamase ratio; active = well fitted activation curve with a large enough effect in the signal ratio, with a control signal flat, not every such curve was filed as active; inconclusive = small, poorly fitted or top-dose-only effect, or effect the other way, or a change in a side signal; the % refers to the signal ratio; also: % of control where 0% means no effect
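The 460nm/530nm emission ratio after CCF4 loading defined %Activity, from which AC50 values were obtained. CRE-bla CHO cells received compound dilution series together with an EC10 level of NKH 477 for 3 hours at 37 degrees Celsius.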
Peg3 imprint: genomic imprint erasure induction; 110,000 tested, 0.02% active; mouse ES Peg3-LacZ reporter, beta-gal luminescence, 40 h; Potency, µM (series often up to 60.7 µM), inactives show at the highest dose activity change, positive = activation, most hits filed as activators
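Imprint erasure is scored as LacZ activity from the silenced maternal Peg3 allele in feeder-free female ES cells cultured 40 h with LIF. Luminescence is normalized to in-plate negative controls and fitted to the Hill equation.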
ERK AVP inh: blocks ERK signaling stimulated by vasopressin; AID 995; Potency, µM (titrated, usually from 57.5 µM), without a hit: at the highest dose activity, negative = inhibition, hits mostly inhibitors; 72,000 tested, 0.99% active; HEK293-V1b, vasopressin-stimulated pERK AlphaScreen; also: % is scaled to controls: 0 for no effect and ±100 for the full control effect; nearly all actives have a fitted effect of over 55% in size
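HEK293 cells stably expressing V1b receptor, seeded overnight in 1% FBS, were treated with compounds for 30 min at 37C, then stimulated 5 min with 25 nM vasopressin; phospho-ERK read by AlphaScreen SureFire after lysis.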
An asterisk follows results filed as active; ? = inconclusive; . = not tested or not shown; ! = a repeat was not active; [ ] = remark or other dose. Many of the other results were omitted from the sample, so hits are more common in it than they were. Unless noted, calls follow the shape of the dose curve; as a rule, active = well fitted curve in the direction sought with a large enough effect; inconclusive = small, poorly fitted or top-dose-only effect, or another doubt; inactive = no such curve, though single readings can be large; an effect the other way counts as inactive or inconclusive. Potency is read from the fitted curve at half-maximal effect.

SMILES	IkB sig inh	CRE Fsk mod	Peg3 imprint	ERK AVP inh
O=C(O)C(S)[C@@H](S)C(=O)O (stereo partly drawn)	.	.	-4%	6%
Oc1ccccc1NCC(O)Cn1ccc2ccccc21 (stereo not drawn)	?	?	-11%	-6%
CCOc1ccc(OCC)c(Nc2cc(C)nc3nc(C)nn23)c1	0%	10µM*	-21%	?
CCSc1nnc(NC(=O)CSc2nc3c(c(=O)n2C)SC(C)C3)s1 (stereo not drawn)	0%	-11%	1%	19%
Cc1cc2n(n1)C(c1ccc(O)cc1)Nc1ccccc1-2 (stereo not drawn)	?	?	-32%	4%
CC(NC(=O)c1cc(-c2ccc(O)cc2)on1)c1ccccc1 (stereo not drawn)	10%	?	-16%	1%
CCNS(=O)(=O)c1ccc(C)cc1	-2%	2%	-3%	0%
CCCCOc1ccccc1C1CC(=O)NC2=C1C(=O)CCC2 (stereo not drawn)	6%	16µM*	-16%	5%
O=C(NCCc1ccccc1)c1cccc(Br)n1	.	.	-23%	.
CCOC(=O)c1[nH]c2ccc(F)cc2c1NC(=O)c1cc(OC)c(OC)c(OC)c1	?	6.3µM*	-9%	?
CC1CCN(c2nc(-c3ccncc3)nc3ccccc23)CC1	?	7.9µM*	-14%	-30%
CN1CCN(c2ncc3nc(-c4ccccc4)c(=O)n(C)c3n2)CC1	-2%[11.4 µM]	?	10µM*	0%
CCNc1ncc2nc(-c3cccs3)c(=O)n(Cc3ccc(F)cc3)c2n1	-1%[11.4 µM]	?	6%	-12%
COc1cc([C@H](O)C(=O)O)ccc1O	-2%	-7%	.	-3%
Cc1cccc(S(=O)(=O)Nc2cccc(-c3cn4ccsc4n3)c2)c1	?	2µM*	-23%	16%
C=CCn1c(N)c(C(=O)NCC2CCCO2)c2nc3ccccc3nc21 (stereo not drawn)	?	10µM*	-4%	-29%
Cc1c(O)ccc2c3c(c(=O)oc12)CCC(C)C3 (stereo not drawn)	?	3.2µM*	-15%	-21%
N#CCCn1c(=O)c(CCc2ccccc2)nc2cnc(OCc3ccccc3)nc21	4%[11.4 µM]	4%	.	?
CCCC(=O)Nc1nc2ccc(NC(=O)c3ccc(Br)o3)cc2s1	0%	15%	-8%	20µM*
COc1ccc(C(=O)OCCNC(=O)c2c(Cl)nc3ccccn23)cc1	?	0.4µM*	-16%	?
Cc1c(C(=O)OCC(=O)c2c(N)n(CC(C)C)c(=O)n(C)c2=O)oc2ccccc12	?	?	-22%	-7%
CCn1c(=O)c2cc(C(=O)N3CCCC3)sc2c2ccccc21	-2%	11%	14%	-7%
CC(O)CCCCCCC/C=C/C=C/C(N)=O (stereo not drawn)	.	.	.	8%[11.5 µM]
Cc1ccc(S(=O)(=O)O[C@H]2C[C@@H](C(C)(C)C)CC[C@@H]2c2ccccc2)cc1	2%[11.4 µM]	?	.	10%[11.5 µM]
OC(COc1ccc(Cl)c2ccccc12)CN1CCN(c2ccccn2)CC1 (stereo not drawn)	?	?	7%	20µM*
SMILES	IkB sig inh	CRE Fsk mod	Peg3 imprint	ERK AVP inh
CCCn1c(=C(C#N)C#N)s/c(=C2\C=Cc3ccccc3N2CC)c1=O	0%	6%	-7%	7%
Cc1ccc(C(=O)Nc2ccc(F)cc2)cc1S(=O)(=O)N1CCOCC1	?	.	-18%[10.9 µM]	.
CCNc1ncc2nc(CCc3ccccc3)c(=O)n(CCC#N)c2n1	-6%[11.4 µM]	5µM*	8%	?
CCOC(=O)c1c(C2COc3ccccc3O2)csc1NC(=O)c1ccco1 (stereo not drawn)	1%	2µM*	-6%	11%
COc1ccc(-n2c(=O)c(-c3ccccc3)nc3cnc(N4CCOCC4)nc32)cc1	-1%[11.4 µM]	3.2µM*	18%	6%
CCOC(=O)c1c(NC(=O)c2cc(C)on2)sc(C)c1C	0%	.	-3%[10.9 µM]	.
Cc1cc(-n2c(C)cc(C(=O)CSc3ncnc4ccccc34)c2C)no1	?	-17%	-23%	20µM*
Cc1nc(N2CCN(Cc3nc4ccccc4[nH]3)CC2)c2oc3ccccc3c2n1	?	7.9µM*	-29%	?
Oc1ccc(Nc2nc(N3CCCC3)c3ccccc3n2)cc1	?	?	-26%	32µM*
Cc1cc(N2CCCCC2)n2nc(C)c(-c3ccccc3)c2n1	-2%	16µM*	-19%	31%
S=C(S)NCCN1CCNCC1	-1%[11.4 µM]	-4%[7.6 µM]	2%[10.9 µM]	8%[11.5 µM]
CCn1c(CSc2nc3ccccc3s2)nc2ccccc21	?	30%[7.6 µM]	-15%	40µM*
CCCn1c(N)c(C(=O)CSc2nc3ccccc3n2CCC#N)c(=O)n(C)c1=O	0%	1.6µM*	-12%	4%
CON(C)C(=O)c1nnc2c(n1)[nH]c1ccccc12	.	.	.	21%[11.5 µM]
O=C(c1cc2ccccc2o1)N1CCN(c2ccccc2Cl)CC1	?	5%	-13%	21%
CCc1nc(SCc2ccc(C(=O)OC)o2)c2c(=O)n(C)c(=O)n(C)c2n1	0%	2µM*	-8%	.
Cc1nc(SCc2c(F)cccc2Cl)c2c(=O)n(C)c(=O)n(C)c2n1	0%	2µM*	-16%	.
COc1cccc2cc(-c3cn4cccc(C)c4n3)c(=O)oc12	-1%	16%	3%	-27%
COCc1nc2c([nH]1)c(=O)n(C)c(=O)n2CC(C)C	0%	13µM*!	-4%	-11%
C[C@@H]1C[C@@]2(C)Oc3ccccc3[C@H]3OC[C@]1(COC(=O)Nc1ccccc1)[C@@H](C)[C@@H]32	1%[11.4 µM]	-14%	.	.
COc1ccc(CCNc2nc(C)nc3c2oc2ccccc23)cc1OC	?	?	-18%	13µM*
CN(C)c1nc(-c2cccc(C#N)c2)nc2ccccc12	-4%[11.4 µM]	?	-16%	-1%
CCc1nc(NCCN2CCOCC2)c2oc3ccccc3c2n1	-2%	?	-14%	-18%
Cc1cc2c(c(C)nn2-c2ccccc2)c(=O)o1	0%	10µM*	-1%	-5%
CCOc1cccc2cc(-c3cn4cc(C)ccc4n3)c(=O)oc12	3%	1µM*	-14%	-4%
Nc1nc(Cl)nc2c1ncn2[C@@H]1O[C@@H](COP(=O)(O)OP(=O)(O)OP(=O)(O)O)[C@@H](O)[C@H]1O	?	8%	.	15%
COC(=O)CNc1nc(C2CC2)nc2c1nnn2Cc1ccccc1Cl	0%	16%	-8%	-8%
